Measurements from PubChem BioAssay (NCATS).
Records with an inconclusive call do not appear. Active and inactive are the calls of the source. The call rests on the fitted dose curve; in most records, active means well fitted curve in the direction sought with a large enough effect; inconclusive means small, poorly fitted or top-dose-only effect, or another doubt; inactive means no such curve, though single readings can be large; an effect the other way counts as inactive or inconclusive.

Tests used:
[1] = molecular target: Cellular tumor antigen p53 (Homo sapiens) (UniProt P04637); experiment: Primary qHTS for small molecule compounds that upregulate eGFP-tagged delta133p53alpha (in N-terminal) cells. (AID 2060322); settings: NCI-H358 eGFP-delta133p53alpha fluorescence, 24 h; activation: active compounds read high;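 further: series mostly up to about 56 µM; 0% = DMSO vehicle and 100% = reference activator; nearly all actives have a fitted effect of over 75% in size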
Procedure, shortened: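 NCI-H358 cells pre-induced 24 h with 10 ng/ml doxycycline to express N-terminal eGFP-delta133p53alpha, then dosed 24 h at 37C without doxycycline; fixed, Hoechst-stained, GFP intensity by laser scanning cytometry, normalized to DMSO (0%) and 57.5 uM 5-azacytidine (100%).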

[2] = molecular target: Aldehyde dehydrogenase, mitochondrial (Homo sapiens) (UniProt P05091); experiment: qHTS for Inhibitors of the Aldehyde Dehydrogenase Family (ALDH2) Primary screen (AID 2061308);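 further: plate controls were vehicle for no effect and reference inhibitor for full effect; nearly all actives have a fitted effect of over 55% in size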
[3] = molecular target: Retinaldehyde dehydrogenase 3 (Homo sapiens) (UniProt P47895); experiment: qHTS for Inhibitors of the Aldehyde Dehydrogenase Family (ALDH1A3) Primary screen (AID 2061315);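 further: plate controls were DMSO vehicle for no effect and reference inhibitor for full effect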

Chain of Cellular tumor antigen p53 (Homo sapiens) (P04637 whole entry, looked up): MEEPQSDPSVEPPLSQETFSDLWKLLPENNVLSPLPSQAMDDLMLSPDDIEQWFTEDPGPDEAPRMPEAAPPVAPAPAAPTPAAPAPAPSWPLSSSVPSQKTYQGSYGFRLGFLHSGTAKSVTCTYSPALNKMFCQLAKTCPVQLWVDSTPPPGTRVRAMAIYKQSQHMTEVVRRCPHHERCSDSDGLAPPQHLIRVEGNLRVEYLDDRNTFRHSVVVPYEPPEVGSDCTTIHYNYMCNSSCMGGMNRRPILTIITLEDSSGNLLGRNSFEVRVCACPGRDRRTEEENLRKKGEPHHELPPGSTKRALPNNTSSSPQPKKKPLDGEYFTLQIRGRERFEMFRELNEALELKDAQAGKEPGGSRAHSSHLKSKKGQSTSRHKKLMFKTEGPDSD

CC(C)(O)C1CC=C(C(=O)OC[C@H]2O[C@@H](Oc3cc(C(=O)O)cc(O)c3O)[C@H](O)[C@@H](O)[C@@H]2O)CC1 (stereo partly specified)
inactive: activation [1] -22.1% | Potency [2] | Potency [3]

C/C(=C/CO)CC[C@@H]1[C@@](C)(O)CCC2C(C)(C)CCC[C@]21C (stereo partly specified)
inactive: activation [1] -7.14% | Potency [2] | Potency [3]

CC(CCC1(O)OC2CC3C4CCC5CC(O[C@@H]6O[C@H](CO)[C@@H](O)[C@H](O)[C@H]6O[C@@H]6O[C@@H](C)[C@H](O)[C@@H](O)[C@H]6O)C(O)CC5(C)C4CCC3(C)C2C1C)CO[C@@H]1O[C@H](CO)[C@@H](O)[C@H](O)[C@H]1O (stereo partly specified)
inactive: activation [1] 9.82% | Potency [2] | Potency [3]

CC1(C)CC[C@]2(C(=O)O)CC[C@]3(C)C(=CCC4[C@@]5(C)C[C@@H](O)[C@H](O)C(C)(C)C5CC[C@]43C)[C@@H]2[C@@H]1O (stereo partly specified)
inactive: activation [1] -0.893% | Potency [2] | Potency [3]

CCCC1=CC2=C(CO1)C(=O)C(C)(OC(=O)c1c(C)cc(OC)cc1O)C(O)C2 (stereo unspecified)
inactive: activation [1] -24.4% | Potency [2] | Potency [3]

C=C[C@@]1(C)CCC2C(=CCC3[C@]2(C)CCC[C@@]3(C)C(=O)O)C1 (stereo partly specified)
inactive: activation [1] -12.2% | Potency [2] | Potency [3]

C/C(=C\CCC(C(=O)O)C1CCC2(C)C3=C(CCC12C)C1(C)CCC(=O)C(C)(C)C1CC3)C(=O)O (stereo unspecified)
inactive: activation [1] 1.53% | Potency [2] | Potency [3]
